Measurements taken from PubChem BioAssay AID588405 (Sanford-Burnham Center for Chemical Genomics, 2011).
Where “and” joins values, the source holds several entries; their conditions need not be identical. Equal entries are not always repeated. Among all 360,000 compounds or so, about 6,200 (1.7%) were called active.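 Rule for the calls: active = inhibition of at least 50% at 20 µM; inactive = the rest.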 The entries come from a sample that favours actives as a whole. Some compounds were tested as several samples or in several runs, with calls that do not always agree.

Experiment: inhibition of PEG-3 promoter activity – cell-based, HeLa, luciferase luminescence, primary screen (AID 588405)
Settings: HeLa PEG-Prom luciferase reporter, overnight, at 20 µM, stronger effect = higher value

| SMILES | inhibition |
| --- | --- |
| CC(=O)C1=CCC(c2ccccc2)N(S(=O)(=O)c2ccc(C)cc2)C1 (configuration not stated) | 7.17% (inactive) |
| COc1ccc(C(CCNCc2ccccc2F)c2ccc(F)cc2)cc1 (configuration not stated) | 17.7% (inactive) |
| COc1ccc(C(NC(=O)C2CCN(CCCc3ccccc3)CC2)c2cccs2)cc1 (configuration not stated) | 2.75% (inactive) |
| CN(C)CCCNC(=O)/C=C/c1ccc(OCc2c(F)cccc2Cl)cc1 | 70.2% (active) |
| CCN(CC)CCNC(=O)c1sc2ncn(CC(=O)Nc3ccc(C)c(Cl)c3)c(=O)c2c1C | 87.1% (active) |
| NCCCC[C@@H]1NC(=O)[C@H](CCC(=O)O)NC(=O)c2cc([N+](=O)[O-])cc(I)c2NCC[C@@H](C(N)=O)NC1=O | 4.12% (inactive) |
| O=C(NCc1cccnc1)c1ccc2nc([C@@H]3O[C@H](CO)[C@H](O)[C@H](O)[C@H]3O)[nH]c2c1 | 15.8% (inactive) |
| CCc1nc2c(OCc3ccc(Cl)cc3Cl)cccn2c1N(C)C(=O)C(C)C | 14.2% (inactive) |
| CCCCC1S/C(=N/N=C/c2cccs2)NC1=O (configuration not stated) | -0.95% (inactive) |
| COc1ccc2[nH]c3c(c2c1)CCN1C(=O)C(CC(=O)NCCCN(C)C)C[C@H](C(=O)N2CCOCC2)[C@@]31CCC1CCCC1 (some centres not stated) | 1.46% (inactive) |
| Clc1cccc(Cc2c(-c3cccc(Cl)c3)nc3ccc(Cl)cn23)c1 | -112% (inactive) |
| O=C1c2ccccc2C(c2nc3ccccc3[nH]2)N1c1ccccc1 (configuration not stated) | 2.93% (inactive) |
| C#CCOc1ccc(/C=C2/C(=O)ON=C2C)cc1OCC | 27.9% (inactive) |
| O=C(CNC(c1ccccc1)c1ccccc1)Nc1ccc(F)cc1 | 6.17% (inactive) |
| COc1ccc(-c2oc3ncn(Cc4ccco4)c(=N)c3c2-c2ccc(OC)cc2)cc1 | 9.27% (inactive) |
| CC(=O)c1ccc(Nc2nc(C(N)c3ccccc3Cl)cs2)cc1 (configuration not stated) | -22.8% (inactive) |
| Cc1ccc(Cc2cnc(NC(=O)/C(C#N)=C/c3ccc(-c4cccc([N+](=O)[O-])c4)o3)s2)cc1 | 71.1% (active) |
| COc1ccccc1CNC(=O)c1cc(-c2cc(F)ccc2OC)n[nH]1 | 0.22% (inactive) |
| Cc1cccc(/C(N)=N/OC(=O)c2ccccc2Cl)c1 | -145% (inactive) |
| Cc1ccc(C)c(C(O)c2ncc(-c3cccc4ccccc34)[nH]2)c1 (configuration not stated) | 17.3% (inactive) |
| O=C1CCC/C=C/C[C@@H](CC(=O)N(CCO)Cc2ccccc2)C(=O)NC[C@H](c2ccccc2)O1 | -18.6% (inactive) |

| SMILES | inhibition |
| --- | --- |
| CS(=O)(=O)c1cccc(-c2ccc3nncn3c2)c1 | -2.9% (inactive) |
| CC(C)(CCl)C(=O)Nc1ccc(Sc2ccc(F)cc2)cc1 | -14% (inactive) |
| Cc1ccc2cc(/C=N/Nc3ccc(C(=O)O)cc3)c(Cl)nc2c1 | -255% (inactive) |
| Cc1nnc(NC(=O)C(c2ccccc2)c2ccccc2)s1 | -0.94% (inactive) |
| N#C/C(=C(/O)COC(=O)COc1ccc(Cl)cc1)c1nc2ccccc2[nH]1 | 71.2% (active) |
| N#CCSc1nc(-c2ccccc2)nc2ccc(F)cc12 | 16.9% (inactive) |
| CCCCCCCCCCOC(=O)Cn1c(COc2cccc(OC)c2)[n+](C)c2ccccc21 | 102% (active) |
| CC(OC(=O)CNC(=O)c1ccc(Cl)c([N+](=O)[O-])c1)C(=O)NCc1ccco1 (configuration not stated) | 3.12% (inactive) |
| CCCCn1nnnc1C(c1cccc(OC)c1OC)N1CCN(C/C=C/c2ccccc2)CC1 (configuration not stated) | -3.54% (inactive) |
| Cc1cccc(NC(=O)c2ccc([N+](=O)[O-])o2)c1 | 65.2% (active) |
| CCOc1ccc(-n2c(SCC(=O)NC3CCS(=O)(=O)C3)nnc2-c2cccnc2)cc1 (configuration not stated) | -3.16% (inactive) |
| COc1ccc2c(CN3CCN(S(=O)(=O)c4cccs4)CC3)cc(=O)oc2c1 | 0.03% (inactive) |
| CCC(C)Cn1c(O)cc2nn(-c3nc4ccccc4s3)c(=O)c-2c1C (configuration not stated) | 96.7% (active) |
| CCOc1cc2[nH]c(=S)n(Cc3ccc(C(=O)N4CCN(C)CC4)cc3)c(=O)c2cc1OCC | 105% (active) |
| O=C(Nc1cccc2cccnc12)c1ccc2sc([C@H]3C[C@H](O)[C@@H](CO)O3)nc2c1 | -70.4% (inactive) |
| Cc1ccc(-n2c(SCC(=O)N/N=C/C=C/c3ccccc3[N+](=O)[O-])nc3ccccc3c2=O)cc1 | 6.9% (inactive) |
| CC(=O)N1CC(C)c2scc(C)[n+]2-c2ccccc21 (configuration not stated) | 5.89% (inactive) |
| CCc1ccc(-n2c(SCc3cc(=O)n4cc(Br)ccc4n3)nc3[nH]ncc3c2=O)cc1 | 54.1% (active) |
| COc1ccc2sc(-c3ccccc3OC)c(-c3ccc(OCCN4CCCC4)cc3)c2c1 | 34.9% (inactive) |
| Cc1nn(-c2ccccc2)c(Cl)c1/C=N/NC(=O)c1nn(C)cc1[N+](=O)[O-] | -116% (inactive) |
| CC(C)c1ccc(CC(=O)N2CCC2(C)C(=O)NS(=O)(=O)c2ccc(C(C)(C)C)cc2)cc1 (configuration not stated) | 11.3% (inactive) |

| SMILES | inhibition |
| --- | --- |
| COCCNc1ncnc2c1ncn2[C@H]1CN(Cc2ccc(OC)cc2)C[C@@H](CO)O1 | -12.7% (inactive) |
| CC1C(C)N(C(=O)CCl)c2ccccc2N1C(=O)CCl (configuration not stated) | 99.2% (active) |
| Cc1ccc(C(=O)NCC(=O)O)s1 | 13.7% (inactive) |
| C#Cc1ccc(NC(=O)C2(C)CCN2C(=O)Cc2ccc(-c3ccccc3)cc2)cc1 (configuration not stated) | 20.8% (inactive) |
| C[N+]1(CCNC(=O)/C=N/O)CCCCC1 | 17% (inactive) |
| COc1cc(/C=C/C2=CC(C)(C)NC(=S)N2)cc(OC)c1OC | 4.8% (inactive) |
| CCc1nc2ccc(C(=O)N(C)Cc3ccco3)cn2c1N(C)C(=O)Cc1ccccc1 | 8.02% (inactive) |
| CCOC(=O)c1ccc(NC(=O)c2nc[nH]c2C(=O)NCc2ccccc2)cc1 | 32.4% (inactive) |
| CC(Nc1ccc([N+](=O)[O-])cc1[N+](=O)[O-])c1ccccc1 (configuration not stated) | 31.3% (inactive) |
| O=C(COc1ccc(-n2cnnn2)cc1)Nc1ccccc1Cl | -1.45% (inactive) |
| CSc1ncnc2c1ncn2CCCNCC1CCCCC1 | -12.2% (inactive) |
| CCCCOc1ccc(N(CC(=O)NC(C)C)C(=O)CCC(=O)Nc2ccccn2)cc1 | -4.29% (inactive) |
| Cc1ccccc1NC(=S)N(CCCN1CCOCC1)Cc1cccs1 | -3.16% (inactive) |
| Cc1ccccc1S(=O)(=O)N1[C@@H](c2cccc(Cl)c2)C(C(=O)OC(C)(C)C)=CC[C@H]1c1ccc(Cl)cc1 | 0.82% (inactive) |
| C/C(CC1CC(C)(C)OC1=O)=N/Nc1nc(-c2ccccc2)cs1 (configuration not stated) | -108% (inactive) |
| CCCc1nc(N2CCN(C)CC2)c2sc(=S)n(-c3ccccc3)c2n1 | 30.8% (inactive) |
| Cc1c(NC(=O)CSc2cccc3cccnc23)c(=O)n(-c2ccccc2)n1C | 23.3% (inactive) |
| Cc1cccc2cc(CN(Cc3cccs3)C(=S)NCc3ccco3)c(=O)[nH]c12 | 4.8% (inactive) |
| CCCCc1cc2c(s1)CCCC/C2=N/O | 6.83% (inactive) |
| O=C(CSc1nnc(COc2ccc(Cl)cc2)n1Cc1ccco1)N1CCNC1=O | 6.82% (inactive) |
| O=C(CSc1nc(Nc2ccccc2)nc(N2CCOCC2)n1)Nc1cc(Cl)ccc1O | 86.5% (active) |

| SMILES | inhibition |
| --- | --- |
| COc1ccc(C(=O)N2CCCCC2c2cc(C(=O)Nc3ccc(F)c(Cl)c3)no2)cc1 (configuration not stated) | 11.5% (inactive) |
| Cc1ccc(C(=O)N2CC(=O)Nc3ccc(F)cc3C2c2ccc(F)cc2)cc1 (configuration not stated) | 17.9% (inactive) |
| c1c2c(cc3sc(N4CCCCC4)nc13)OCCO2 | 80.5% (active) |
| CC(C)(O)C#Cc1ccc(CN2CCC(CO)(CCc3ccccc3)CC2)cc1 | 1.12% (inactive) |
| CCOC(=O)c1sc(C)c2c1NC(C)(c1cccc3ccccc13)NC2=O (configuration not stated) | 34.8% (inactive) |
| COc1cc(NC(=O)c2cncc(-c3ccc(C#N)cc3)c2)cc(C(=O)Nc2cccc(C(F)(F)F)c2)c1 | 22% (inactive) and 56% (active) |
| COc1ccc(C2=Nc3ccccc3NC(=O)C2N(C(=O)c2cc3ccccc3[nH]2)c2ccccc2)cc1 (configuration not stated) | -169% (inactive) |
| CC1(C(=O)NS(=O)(=O)Cc2cccc(Cl)c2)CCN1C(=O)Cc1ccccc1 (configuration not stated) | 8.1% (inactive) |
| COC(C[C@@H]1O[C@@H]1C(=O)[C@@H](C)OCc1ccccc1)OC | 7.4% (inactive) |
| COc1cncc(-c2cnc3sc(NCCc4ccccn4)nn23)c1 | 37.3% (inactive) |
| COc1cc(SC)ccc1C(=O)NNC(=O)C1COc2ccccc2O1 (configuration not stated) | -36.6% (inactive) |
| CCCc1ccc(C(=O)COC(=O)CN2C(=O)NC3(CCCCC3C)C2=O)cc1 (configuration not stated) | -7.49% (inactive) |
| Cc1ccc(-c2cnc(C(O)c3cccc(C)c3C)[nH]2)cc1 (configuration not stated) | -14.4% (inactive) |
| Cc1nn(CC(=O)NCCc2ccccc2)c(=O)c2cc3occc3n12 | -8.09% (inactive) |
| Cc1nc(SCC(=O)Nc2cc(C)on2)c2c(C)c(C)sc2n1 | 73.6% (active) |
| CCCS(=O)(=O)NC(=O)C1(C)CCCN(C(=O)c2ccnc(Cl)c2)C1 (configuration not stated) | -1.18% (inactive) |
| O=C(O)C#Cc1cccc2ccccc12 | 12.5% (inactive) |
| COc1ccc(C(=O)Nc2ccccc2C(=O)N/N=C/c2ccc(O)c(OC)c2)cc1 | 83.7% (active) |
| CCCNC(=S)N1CCC(NC(=O)C23CC4CC(CC(C4)C2)C3)CC1 | 8.28% (inactive) |
